Bioassay records as filed in PubChem BioAssay.
Eya2 inh – blocks the phosphatase activity of human Eya2. O00167. recombinant Eya2, OMFP fluorescence dephosphorylation (OMFP is methylfluorescein phosphate). Potency, µM (doses to about 76.9 µM), without a hit: top-dose activity, negative = inhibition, usual class: inhibitors. 330,000 tested, 0.006% active; note: potency is the fitted concentration of half-maximal effect
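Eya2 protein (added as 0.2 uM solution) was preincubated with compound for 10 min at ambient temperature in 50 mM HEPES pH 7.5, 50 mM NaCl, 5 uM MgCl2, 0.05% BSA, 1 mM DTT. OMFP (added at 50 uM) then reacted 10 min; fluorescence read at 485/525 nm.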
TrxR1 substrate – rat thioredoxin reductase 1 substrate activity. Potency, µM (doses to about 114 µM), for inactives: at the highest dose activity change, negative = substrate turnover. purified TrxR1 substrate turnover, NADPH consumption readout. AID 588456. 390,000 tested, 0.01% active; note: potency is the fitted concentration of half-maximal effect; nearly all actives have a fitted effect of over 50% in size
Target sequence (O89049 whole entry, looked up): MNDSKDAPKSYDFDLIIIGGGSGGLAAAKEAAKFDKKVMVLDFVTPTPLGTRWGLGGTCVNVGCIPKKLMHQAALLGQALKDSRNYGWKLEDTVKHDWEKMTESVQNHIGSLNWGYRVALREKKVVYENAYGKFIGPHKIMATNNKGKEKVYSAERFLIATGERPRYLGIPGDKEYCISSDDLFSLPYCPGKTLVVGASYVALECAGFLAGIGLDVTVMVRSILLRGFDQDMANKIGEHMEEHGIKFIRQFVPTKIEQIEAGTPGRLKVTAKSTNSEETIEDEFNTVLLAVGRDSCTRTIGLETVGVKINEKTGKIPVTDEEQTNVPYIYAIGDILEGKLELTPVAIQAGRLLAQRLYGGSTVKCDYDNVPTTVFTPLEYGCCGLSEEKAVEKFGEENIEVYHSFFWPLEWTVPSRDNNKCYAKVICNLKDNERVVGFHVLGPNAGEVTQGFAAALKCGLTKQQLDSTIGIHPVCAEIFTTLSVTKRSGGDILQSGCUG
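Rat TrxR1, dispensed at 90 nM, was prereduced with 400 uM NADPH (final) for 5 min at ~22 deg C, then incubated with compound 15 min before 400 uM selenite. A first-read NADPH fluorescence drop versus no-compound background flagged substrates.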
GALK inhibitor – galactokinase (human) inhibition | P51570 | Purified GALK, Kinase-Glo residual ATP luminescence | Potency, µM (doses to about 57.5 µM), without a hit: top-dose activity change, negative = inhibition, most hits filed as inhibitors | 270,000 tested, 0.007% active | AID 1868; note: potency is the fitted concentration of half-maximal effect
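GALK at 5 nM final was combined with compound, 35 uM ATP and 100 uM galactose in HEPES pH8.0 with MgCl2 and DTT. The reaction ran one hour at room temperature before luminescent ATP detection.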
Six1-Eya2 blk – blocks human Six1 binding to Eya2. Q15475+O00167. AlphaScreen GST-Six1/His-Eya2 binding, biochemical; hits give low values. activity change, % (concentration not given with the values). 360,000 tested, 0.56% active; in the data active = activity change below about -65%; inconclusive = mostly about -30% to -63%
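Compounds are tested against tagged Six1 and Eya2 proteins bridged by glutathione donor and nickel acceptor beads; after a one-hour incubation at 37 °C without light, AlphaScreen emission is recorded.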
rTrxR1 inhibitor – blocks rat thioredoxin reductase 1. O89049. recombinant rTrxR1, NADPH fluorescence consumption, selenite substrate. Potency, µM (doses to about 114 µM), for inactives: at the top dose activity change, negative = inhibition, most hits filed as inhibitors. 390,000 tested, 1% active. AID 588453; note: potency is the fitted concentration of half-maximal effect; nearly all actives have a fitted effect of over 65% in size
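Rat TrxR1 (90 nM in the dispensed reagent) was pre-reduced with 400 uM NADPH for 5 min at room temperature, then incubated with compound for 15 min. After 400 uM selenite was added, NADPH fluorescence (Ex 340/Em 450 nm) was followed for 8 min.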
CtBP-E1A blk – CtBP/E1A binding inhibition. AlphaScreen GST-E1A/His-CtBP binding, 1536-well; hits give low values. activity change, % (no concentration beside the values). 340,000 tested, 0.49% active. AID 651724; in the data active = activity change below about -65%; inconclusive = mostly about -30% to -63%
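Protein mix (5X: 125 nM each GST-E1A, His-CtBP) was incubated with pinned compound 2 h at 37 deg C in dark, in 50 mM Tris pH 8.0 buffer with 300 mM NaCl. Glutathione donor and nickel acceptor beads followed; AlphaScreen signal read after 1 h.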
* marks the source's active call; other numbers are inactive results; ? = inconclusive; . = no result shown; ! = a repeat was not active; [ ] = dose if it differs, or a comment. Rows were chosen to be rich in hits. Some 1.5% of all compounds tested hit in one or more screens of this group. Unless noted, calls come from the whole dose curve; as a rule, active = well fitted curve in the direction sought with a large enough effect; inconclusive = small, poorly fitted or top-dose-only effect, or another doubt; inactive = no such curve, though single readings can be large; an effect the other way counts as inactive or inconclusive. % is set by controls: 0 for no effect and ±100 for the full control effect.

SMILES	Eya2 inh	TrxR1 substrate	GALK inhibitor	Six1-Eya2 blk	rTrxR1 inhibitor	CtBP-E1A blk
O=C1C(Cl)=C(NCCCO)C(=O)c2ccccc21	-5%	-13%	-1%	-19	-18%	?
COc1ccccc1NC(=O)CN1C(=O)C(c2ccc(F)cc2)=NC12CCCCC2	.	-8%	.	.	1%	.
O=C1ON=C(c2ccccc2)/C1=C/c1ccc(O)c(O)c1	6%	7%[2.29 µM]	?	-14	?	.
Fc1ccc(C2=Nc3cccc4cccc(c34)N2)cc1	-2%	-4%	-1%	-1	?	.
Cc1sc2nc(C(C)C)nc(SCC(=O)N3CCN(C(=O)c4ccco4)CC3)c2c1C	-8%	0%[57.1 µM]	-6%	-18	16µM*	-10
Oc1cccc(C(Nc2nccs2)c2ccc3cccnc3c2O)c1 (stereo not given)	-6%	2%[57.1 µM]	-2%	-83*	?	-81*
CN(C)CC/C=C1\c2ccccc2COc2ccccc21	5%	6%[57.1 µM]	-2%	-2	32µM*!	-4
CC(=O)C[C@H]1c2cc(F)cc(F)c2S(=O)(=O)N1C1CCN(Cc2ccccc2)CC1	.	2%	.	.	2%	.
COc1cc(/C=N/NC(=O)CNC(=O)c2ccco2)ccc1O	-4%	-2%	9%	3	10%[57.1 µM]	14
Cc1ccc(-c2csc(NC(=O)/C=C/c3ccco3)c2C(=O)O)cc1	-7%	-6%	2%	-13	35µM*	6
O=C(/C=C/c1ccco1)NCCCN1CCOCC1	-2%	10%[57.1 µM]	5%	10	7%[57.1 µM]	5
CCCC(=O)Nc1cccc(-c2nc3cc(C)c(C)cc3o2)c1C	.	12%	.	.	16%	.
Cc1ccc(S(=O)(=O)Nc2cccc3cccnc23)cc1	0%	-5%	3%	-71*	5%	?
COc1cc([N+](=O)[O-])cc(/C=N\NC(=O)C2COc3ccccc3O2)c1O (stereo not given)	5%	-17%	0%	-89*	-4%	.
Oc1ccc(CN2CCCc3ccccc32)c2cccnc12	3%	10%	1%	-93*	1.3µM*	0
N#CC1(NC(=O)Cn2ncc(Cl)c(Cl)c2=O)CCCCC1	-5%	9%[57.1 µM]	.	7	5µM*	-10
Cc1ccc(C(=O)NCc2ccco2)cc1Br	2%	1%	0%	21	18µM*	31
Cc1nc2scc(-c3ccccc3)c2c(=O)n1N	-7%[15.4 µM]	-8%	0%	8	-2%	2
Cc1cc(C)nc(SCc2cc(=O)c(OC(=O)c3ccc(S(=O)(=O)N(C)C)cc3)co2)n1	-2%	-2%	0%	-2	50µM*	-4
O=C1C2C3C=CC(CNS(=O)(=O)c4ccccc4)(O3)C2C(=O)N1c1ccc(Cl)cc1 (stereo not given)	-9%	-2%	.	-7	10µM*	7
COc1cc2[nH]c(=O)n(CCCC(=O)NCc3ccccc3Cl)c(=O)c2cc1OC	.	1%	.	.	12%	.
CCc1ccc(S(=O)(=O)c2nnn3c2nc(NC2CCCC2)c2sccc23)cc1	.	18%	.	.	27%	.
COC(=O)c1nc2n(n1)C(c1cc(OC)ccc1OC)C(C(=O)Nc1ccc(C)cc1C)=C(C)N2 (stereo not given)	.	-6%	.	.	-3%	.
Cc1cc(C)c2c(c1)C1C=CCC1C(C(=O)O)N2 (stereo not given)	.	1%	.	.	1.4µM*	.
Cc1ccc(NC(=O)c2ccc3c(c2)NC(=O)c2ccccc2S3)c(Cl)c1	.	0%	.	.	4%	.
SMILES	Eya2 inh	TrxR1 substrate	GALK inhibitor	Six1-Eya2 blk	rTrxR1 inhibitor	CtBP-E1A blk
Cc1ccc(CCNC(=O)CCCn2c(=O)c3ccccc3n(Cc3ccccc3C)c2=O)cc1	.	2%	.	.	15%	.
O=C(Nc1ccc2c(c1)nc1n2CCN(Cc2ccccc2)C1)c1cccs1	4%	12%	-5%	-80*	-16%	-87*
COCc1c(C(=O)N/N=C/c2c[nH]c3ccccc23)nnn1-c1nonc1N	-1%	-14%[57.1 µM]	-1%	0	26%[57.1 µM]	19
CN(C)CCCN(C(=O)COc1ccccc1)c1nc2ccc(F)cc2s1	-7%	-5%	0%	1	-7%	3
O=C(CCl)N(CCc1ccccc1)CCc1ccccc1	-12%	0%	-1%	2	11µM*	1
CCOc1ccc(NC(=O)CN2CCCN(Cc3cc(C)ccc3C)S2(=O)=O)cc1	.	-3%	.	.	27%	.
COCCNC(=O)c1c(NC(=O)c2cc(=O)c3cc(C)cc(C)c3o2)sc2c1CCCC2	.	-1%	.	.	7%	.
COc1cccc(/C=N/NC(=O)c2ccc3nc[nH]c3c2)c1O	2%	0%	2%	-87*	6%	-96*
COc1cc(NCCCC(C)N)c2ncccc2c1 (stereo not given)	11%	-7%	0%	?	-25%	-70*
CCN(CC)c1ccc(/C=C/c2ccc3ccccc3n2)cc1	.	-11%	.	.	-6%	.
COc1ccc2c([N+](=O)[O-])c(Cl)[nH]c2c1	-21%	-1%	-3%	-9	14µM*	.
COC(=O)C1(C)NC(c2ccc(Cl)cc2)C2C(=O)N(c3ccccc3)C(=O)C21 (stereo not given)	-9%	-2%	-9%	13	17%	.
COc1ccc(NC(=O)CCS(=O)(=O)c2cccc3nonc23)cc1	?	5%[57.1 µM]	2%	0	-37%	-1
O=c1cc2oc3cc(O)c(O)cc3c(-c3ccccc3[N+](=O)[O-])c-2cc1O	-24%	-2%[57.1 µM]	15%	-71*	-7%[57.1 µM]	.
COc1cc(OC)c2cc(C(=O)N/N=C/c3cccc(OC)c3O)[nH]c2c1	3%	6%	5%	?	25%	-76*
Cc1ccc(CNC(=O)CCS(=O)(=O)c2cccc3nonc23)cc1	-22%	-8%	0%	0	56µM*	3
Cc1ccc(C(=O)c2cn(Cc3cccc(F)c3)c3nc(C)ccc3c2=O)cc1	.	-6%	.	.	11%	.
O=C(c1ccco1)N1CCN(Cc2csc(-c3ccccc3Cl)n2)CC1	-2%	1%	-5%	-7	71µM*	16
O=C/C=C/c1c(-c2ccccc2)cc2oc3ccccc3cc1-2	12%	-5%	6%	27	45µM*	-4
O=C(COc1ccccc1)N(Cc1cccnc1)c1nc2ccc(F)cc2s1	.	-4%[57.1 µM]	.	.	0%[57.1 µM]	.
CCn1c(=S)[nH]c2ccccc21	1%	529%	-1%	1	89µM*	8
COc1ccc(C2=Nn3c(nnc3-c3ccccc3Cl)SC2)cc1OC1CCOC1 (stereo not given)	-2%	-8%[57.1 µM]	.	.	5%[57.1 µM]	.
CC(C)C(N)c1csc(Nc2ccccn2)n1 (stereo not given)	.	.	.	-83*	.	-91*
